Values joined by “and” are separate entries in the source; they are usually repeats but may differ in a detail not shown here. Identical values can stand only once. This is part of a sample that, as a whole, favours compounds with a hit. Of some 79,000 tested, about 15% had one in any assay. Active and inactive are the calls of the source. No stated cut-off is given here; in the data, active means growth inhibition above about 70%; inactive means the rest.
Tests used:
[1] = NCI Yeast Anticancer Drug Screen. Data for the rad50 strain (AID 155);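 further: 0% = growth of vehicle-only cultures of the same strain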; conditions: S. cerevisiae rad50 strain growth inhibition; at 50.0 µM; active compounds read high
Summary of the method: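 Yeast carrying a defined DNA repair defect were exposed to test compounds, and growth was compared with vehicle-treated controls to give percent inhibition.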

[2] = NCI Yeast Anticancer Drug Screen. Data for the mec2-1 strain (AID 157); conditions: S. cerevisiae mec2-1 strain, at 50.0 µM, active compounds read high
Summary of the method: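 Each compound was tested on mec2-1 yeast, a strain altered in DNA damage repair or cell cycle control. Growth inhibition is reported relative to vehicle.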

[3] = NCI Yeast Anticancer Drug Screen. Data for the sgs1 mgt1 strain (AID 161);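 further: 0% = growth of cultures given vehicle only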; conditions: S. cerevisiae sgs1 mgt1 strain, at 50.0 µM, active compounds read high
Summary of the method: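 Inhibition of yeast growth, normalised to vehicle-treated controls, is reported for a strain bearing genetic alterations in DNA damage repair.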

[4] = NCI Yeast Anticancer Drug Screen. Data for the cln2 rad14 strain (AID 165);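 further: 0% = growth equal to vehicle treated cultures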; conditions: S. cerevisiae cln2 rad14 strain, at 50.0 µM, active compounds read high
Summary of the method: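 Test compounds were added to cln2 rad14 yeast cultures; inhibition of growth was then determined by comparison with vehicle treatment.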

[5] = NCI Yeast Anticancer Drug Screen. Data for the bub3 strain (AID 167); conditions: S. cerevisiae bub3 mutant strain, at 50.0 µM, active compounds read high
Summary of the method: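 Compounds were applied to a genetically altered yeast strain carrying a cell-cycle control defect. Growth inhibition was scored against vehicle-treated controls.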

[6] = NCI Yeast Anticancer Drug Screen. Data for the mlh1 rad18 strain (AID 175); conditions: S. cerevisiae mlh1 rad18 strain growth inhibition; at 50.0 µM; active compounds read high
Summary of the method: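 Inhibition values reflect reduced growth of mutant yeast versus vehicle-treated controls following compound exposure; the mutations affect DNA damage repair.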

Measured: growth inhibition

O=C(COc1ccc(Cl)c(Cl)c1)NCCc1cc[n+](Cc2ccc(Cl)cc2S(=O)(=O)F)cc1
inactive: [1] 7.45% | [2] 5.4% | [3] -9.05% | [4] 31.5% | [5] 1.8% | [6] 11.9%

CN(C)CCc1ccccc1
inactive: [1] -15.1% | [2] 2.35% | [3] 13.9% | [4] 20.8% | [5] -2.3% | [6] 11.1%

CC(CC(C#N)(c1ccccc1)c1ccccc1)[N+]1(C)CCCCCCC1 (centres undefined)
inactive: [1] 11.9% | [2] 1.2% | [3] 2.85% | [4] 1.65% | [5] 1.35% | [6] 19%

CSCCC([NH-])C(=O)O.CSCCC([NH-])C(=O)O.[Cu+2] (centres undefined)
inactive: [1] -18.1% | [2] 7.95% | [3] -9.2% | [4] -33.3% | [5] -13.1% | [6] -2.5%

[Cl][Co][Cl].[NH-]CC[NH-].[NH-]CC[NH-]
inactive: [1] 19.2% and -9.85% | [2] 9.3% and 29.6% | [3] 25.2% and -4.55% | [4] -9.95% and 9.2% | [5] 36.7% and 2.4% | [6] 37% and -23.4%

O=C(O)C(Cl)(Cl)Cl
inactive: [1] -0.6% | [2] -22.6% | [3] -15.8% | [4] 14.4% | [5] -17.4% | [6] 21.1%

[C-]#[O+].[C-]#[O+].[C-]#[O+].[Mo].c1ccc([PH+](CC[As](c2ccccc2)c2ccccc2)CC[As](c2ccccc2)c2ccccc2)cc1
inactive: [1] 11.4% | [2] 9.45% | [3] 21.1% | [4] 19.2% | [5] 6.7% | [6] 28.9%

O=[N+]([O-])c1ccc(/C=N\NP(Br)(c2ccccc2)(c2ccccc2)c2ccccc2)cc1
inactive: [1] 15.4% | [2] 0.3% | [3] 26.9% | [4] 3.95% | [5] -2.5% | [6] 4.75%

CCC[CH2][Sn]([I])([CH2]I)[CH2]CCC
active: [1] 98.5% | [2] 99.1% | [3] 99% | [4] 98.6% | [5] 98.8% | [6] 98.5%

CC(=O)O.CC(=O)O.[Co+2].[NH-]C(CCC(N)=O)C(=O)O.[NH-]C(CCC(N)=O)C(=O)O (centres undefined)
inactive: [1] 15.2% | [2] 13.4% | [3] 34.2% | [4] -4% | [5] 22.3% | [6] 19.9%

CC1(O)CCC(O)CC1CC(=O)O (centres undefined)
inactive: [1] 11.8% | [2] 8.5% | [3] 9.45% | [4] 22.1% | [5] -0.15% | [6] 11.4%

CN(C)c1ccc(C(=O)CCCN2CCC3(CC2)C(=O)NCN3c2ccccc2)cc1
inactive: [1] -13.9% | [2] 8.95% | [3] 5.9% | [4] -40.8% | [5] -1.05% | [6] -11.5%

CC(C)(C)c1ccc(C(C)(C)OO)cc1
inactive: [1] 31.6% | [2] -0.7% | [3] 18.3% | [4] 12.3% | [5] 10.2% | [6] 6.2%

N#Cc1ccccc1Cl
inactive: [1] 8.05% | [2] -8.4% | [3] 5.45% | [4] 20.7% | [5] 24.2% | [6] 40%

S=C(Nc1ccccc1)Nc1ccc(N(CCCl)CCCl)cc1
inactive: [1] 17.6% | [2] 0% | [3] 12.6% | [4] -40.8% | [5] 10.1% | [6] 21.7%

O=P1(N(CCCl)CCCl)OC(c2ccccc2)=CCN1c1ccccc1 (centres undefined)
inactive: [1] 0.6% | [2] 20.1% | [3] 57.2% | [4] 32.4% | [5] 50% | [6] 34.6%

CCOC(=O)/C(=C\c1ccc(C(F)(F)F)cc1)[Se]c1ccccc1
inactive: [1] 26.6% | [2] -34.1% | [3] 9.35% | [4] 13.8% | [5] -2.5% | [6] -0.3%

O=C(O)COc1ccccc1
inactive: [1] 10.9% and -7.6% | [2] 9.2% and 1.65% | [3] 5.8% and -36.2% | [4] -16.6% and 6.7% | [5] -10.2% and -17.4% | [6] -13.2% and -0.15%

OCC(O)C(O)C(O)C1C[O][Sb][O]1 (centres undefined)
inactive: [1] 0.85% | [2] 3.6% | [3] 7.85% | [4] -11.2% | [5] -2.85% | [6] 8.2%

O=[N+]([O-])O.[NH-]C1CCCCC1[NH-].[NH-]C1CCCCC1[NH-].[OH-].[OH-].[Pt+4].[Pt+4] (centres undefined)
inactive: [1] 49.8% | [2] -4.8% | [3] -29.3% | [4] -5.45% | [5] -41% | [6] 30.2%

CC1NC1c1ccccc1 (centres undefined)
inactive: [1] -13.6% | [2] -29.3% | [3] -6.85% | [4] -20.4% | [5] -11.8% | [6] -19.4%

c1ccc(-c2cccc(-c3ccccc3)c2)cc1
inactive: [1] 30.1% | [2] 15.3% | [3] 31.3% | [4] -0.6% | [5] 24.6% | [6] 44%

COC(=O)N/N=C(\C)C(CN(C)C)C(c1ccccc1)c1c(O)c2ccccc2oc1=O (centres undefined)
inactive: [1] 35.4% | [2] 28.9% | [3] 47% | [4] 34.6% | [5] 49.4% | [6] 34.1%

COc1ccc(C=C2C(=O)NC(=O)NC2=O)cc1OC
inactive: [1] 10.7% | [2] -0.6% | [3] 22.2% | [4] 8.8% | [5] -11.8% | [6] 23.9%

CC1(C)CN=C(Nc2ccc(F)c(F)c2)S1
inactive: [1] 4.3% | [2] 3.8% | [3] 12.1% | [4] 15.3% | [5] -12.8% | [6] -19.6%

SCc1c(Cl)c(Cl)c(Cl)c(Cl)c1Cl.[Hg]
inactive: [1] -7.65% | [2] -24.9% | [3] -15.5% | [4] -64.8% | [5] 3.45% | [6] -28.1%

CCC(Br)C(N)=O (centres undefined)
inactive: [1] -9.25% | [2] 3.2% | [3] -6.9% | [4] -59.5% | [5] -4.25% | [6] -1%

COc1ccc(C(C)N)cc1 (centres undefined)
inactive: [1] -47.4% | [2] -5.3% | [3] -10.4% | [4] -11.2% | [5] -4.3% | [6] -2.9%

CNC(=O)Oc1cccc(N=CN(C)C)c1
inactive: [1] 7.65% | [2] 1.05% | [3] 0% | [4] 9.9% | [5] -20.4% | [6] 16.7%

CP1(=S)CC[C@H]2C3=C(CC[C@@H]21)CC(=O)CC3 (some centres undefined)
inactive: [1] 14.4% | [2] 14.6% | [3] 11.3% | [4] 52.9% | [5] 2.9% | [6] 16.9%

CCCNC(Cc1ccccc1)c1ccccc1 (centres undefined)
inactive: [1] -7.95% | [2] -9.25% | [3] 3.4% | [4] -10.1% | [5] -0.7% | [6] -1%

CCN1C(=O)C(=C/C=C/C=C2/N(C)c3ccccc3C2(C)C)C(=O)N(CC)C1=S
inactive: [1] -28.9% | [2] -8.25% | [3] -11.3% | [4] -32.5% | [5] 0.45% | [6] 0.35%

CC(=O)OC1[C@H](n2ccnc2)C[C@H]2[C@@H]3CC=C4CC(N5CCCC5)CC[C@]4(C)[C@H]3CC[C@]12C (some centres undefined)
inactive: [1] 2.1% | [2] -9.1% | [3] -29.9% | [4] 7.05% | [5] -48.8% | [6] -55.4%

COP(=O)(NC(=O)OC(C)C)OC
inactive: [1] -37.1% | [2] -21.2% | [3] -9.8% | [4] 5.2% | [5] -15.4% | [6] -7.95%

C[P+](CCl)(CCl)CCl
inactive: [1] 5.45% | [2] -6.45% | [3] -11.7% | [4] -7.3% | [5] -7.6% | [6] -10%

[N-]=[N+]=NC1(C(=O)O)CCCC1
inactive: [1] 0.95% | [2] -6.85% | [3] -15.4% | [4] -14.2% | [5] -5.75% | [6] -34.8%

CC(C)CCC(=O)OC1CCC2(C)C(=CCC3C4CCC(=O)C4(C)CCC32)C1 (centres undefined)
inactive: [1] 3.35% | [2] 12.1% | [3] 5.35% | [4] -18.7% | [5] -1.9% | [6] 13.2%

O=C(NCCNC(=O)Nc1ccccc1S(=O)(=O)F)Nc1ccccc1S(=O)(=O)F
inactive: [1] -17% | [2] -35.2% | [3] -16.1% | [4] 6.55% | [5] -32.1% | [6] -13%

Cc1c(Cl)cccc1NC(=O)C(=O)C1C(=O)NC(=O)NC1=O
inactive: [1] -10.8% | [2] -10.8% | [3] -13.8% | [4] -6% | [5] -17.8% | [6] -17.9%

— PubChem BioAssay (NCI)
